Data from article PMC5869772, “Quantitative profiling of BATF family proteins/JUNB/IRF hetero-trimers using Spec-seq”.

Experiments:
Test in all cases: Spec-seq (EMSA and sequencing of bound and unbound bands); 100 nM BATFx-JUNB, 1 uM dsDNA library, 50 mM K acetate, 20 mM Tris-acetate, 10 mM Mg acetate, 100 ug/ml BSA, pH 7.9, 10% glycerol, 30 min on ice; native 9% PAGE at 4 C; low values mean tight binding
Conditions in all cases: protein: recombinant;recombinant; tags: N-terminal mCherry-TEV, cleaved off;C-terminal 6His; copies: 1;1; dsDNA, one strand shown
[1] = target: T1, BATF;JUNB (human;human, UniProt Q16520;P17275 1-125;148-347, |)
T1 sequence 1: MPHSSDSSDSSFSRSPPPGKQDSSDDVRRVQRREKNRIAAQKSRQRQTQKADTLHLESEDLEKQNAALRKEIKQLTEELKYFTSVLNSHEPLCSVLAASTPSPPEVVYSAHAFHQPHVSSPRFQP
T1 sequence 2: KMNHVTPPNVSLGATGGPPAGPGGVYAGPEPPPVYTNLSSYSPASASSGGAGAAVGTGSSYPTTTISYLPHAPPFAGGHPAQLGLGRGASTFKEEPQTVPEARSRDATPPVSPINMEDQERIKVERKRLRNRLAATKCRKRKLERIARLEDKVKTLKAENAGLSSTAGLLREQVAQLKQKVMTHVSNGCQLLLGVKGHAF
Summary of the method: (§1)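 The protein, at 100 nM, was incubated with 1 μM double-stranded degenerate DNA library for 30 min on ice in NEB Cutsmart buffer with 10% glycerol, then resolved by native 9% PAGE at 4 °C. Excised bound and unbound bands were PCR-barcoded and Illumina-sequenced, and each sequence's relative binding energy in kT is −ln of its bound/unbound read-count ratio.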

[2] = target: T2, BATF2 (bZIP);JUNB (human;human, UniProt Q8N1L9;P17275 1-142;148-347, |)
T2 sequence 1: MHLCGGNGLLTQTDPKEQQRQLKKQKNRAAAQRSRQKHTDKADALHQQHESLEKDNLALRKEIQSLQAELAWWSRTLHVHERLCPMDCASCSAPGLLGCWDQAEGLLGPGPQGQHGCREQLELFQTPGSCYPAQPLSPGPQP
T2 sequence 2: T1 sequence 2
Summary of the method: as §1

[3] = target: T3, BATF3;JUNB (human;human, UniProt Q9NR55;P17275 1-127;148-347, |)
T3 sequence 1: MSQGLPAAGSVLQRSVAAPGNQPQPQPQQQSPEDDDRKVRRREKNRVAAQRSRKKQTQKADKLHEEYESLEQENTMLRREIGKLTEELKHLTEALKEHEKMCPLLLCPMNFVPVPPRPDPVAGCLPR
T3 sequence 2: T1 sequence 2
Summary of the method: as §1

Sequence | binding signal [1] [kT] | binding signal [2] [kT] | binding signal [3] [kT]
GATAGTCTCATTTTCACCCCGTGAAATTCAGTCATTGTTCCATTACAGTATCTGT | -0.317 | 0.285 | -0.0636
GATAGTCTCATTTTCACCCCGTGAAATGAGTAATTTGTTCCATTACAGTATCTGT | -0.4 | 0.147 | -0.208
GATAGTCTCATTTTCACCCCGTGAAATGTCTCATTTGTTCCATTACAGTATCTGT | 0.287 | 0.93 | 0.725
GATAGTCTCATTTTCACCCCGTGAAATTACTCATTTGTTCCATTACAGTATCTGT | -0.755 | -0.323 | -0.827
GATAGTCTCATTTTCACCCCGTGAAACTGCGTCATTGTTCCATTACAGTATCTGT | -0.647 | -0.164 | -0.774
GATAGTCTCATTTTCACCCCGTGAAATGACTAAATTGTTCCATTACAGTATCTGT | -0.125 | 0.513 | 0.0877
GATAGTCTCATTTTCACCCCGTGAAATGACTCGCTTGTTCCATTACAGTATCTGT | -0.141 | 0.667 | 0.378
GATAGTCTCATTTTCACCCCGTGAAATGAGACATTTGTTCCATTACAGTATCTGT | 0.216 | 1.21 | 0.604
GATAGTCTCATTTTCACCCCGTGAAAATGGGTCATTGTTCCATTACAGTATCTGT | -0.00523 | 0.62 | 0.203
GATAGTCTCATTTTCACCCCGTGAAAATGCGTCATTGTTCCATTACAGTATCTGT | -1.01 | -0.552 | -1.11
GATAGTCTCATTTTCACCCCGTGAAACTGGGTCATTGTTCCATTACAGTATCTGT | 0.364 | 0.724 | 0.562
GATAGTCTCATTTTCACCCCGTGAAAGGGAGTCATTGTTCCATTACAGTATCTGT | -0.148 | 0.485 | 0.287
